Screening data: PubChem BioAssay, several laboratories
GRIN3A LBD mod: modulators (binders) of human NR3A ligand-binding domain. NR3A LBD differential scanning fluorimetry, Tm shift; 0% = protein alone, 100% = glycine-bound protein. Tm shift relative to glycine control, % at 25 µM. 2.5% of 340,000 active. AID 1259313;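 active means melting temperature shift of at least 10% of the positive control shift, at one fixed dose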
CSC inhib: blocks cancer stem cells; cancer stem cell-like cells viability, luminescence; inhibition, % at 7.5 µM; 1.1% of 300,000 active; in the data active means inhibition above about 75%; tested in HMLE shEcad cells
MPTP inh: permeability transition pore inhibition; isolated mouse mitochondria, Ca2+ swelling absorbance, 30 min; inhibition, % at 10 µM; 1.4% of 360,000 active;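 active means inhibition of 50% or more, scaled per plate between neutral and stimulator controls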
Gli-Sufu antag: blocks Gli-Sufu signaling in a luciferase reporter; Sufu-KO-LIGHT fibroblasts, Gli luciferase reporter luminescence; inhibition, % at 5 µM; 0.74% of 340,000 active;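 active means inhibition above about 55%, limit read from the data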
Mdm2-MdmX inh: inhibitors of human Mdm2/MdmX interaction | 3% of 330,000 active | inhibition, % at 8 µM | SaOS-2 split-luciferase Mdm2/MdmX complementation, luminescence | O15151+Q00987;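 active means inhibition of at least 50% at 8 µM in the primary screen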
Beta cell apopt: beta cell apoptosis inhibition; INS-1E cytokine-induced death, ATP luminescence, 48 h; percent of positive-control rescue, neutral wells zero; protection from apoptosis, % (concentration not given with the values); 0.8% of 300,000 active; AID 435005;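 active means Every replicate reaches about 75%, or at least half do and their mean reaches it too, limit read from the data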;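 further: higher means more ATP so stronger rescue from cytokine killing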
Mdm2 MdmX conf: human Mdm2/MdmX binding inhibition, confirmed | shares compounds with Mdm2-MdmX inh | luminescent assay | inhibition, % at 8 µM | 55% of 10,000 active; in the data active means inhibition above about 40%
FLuc counter: full-length luciferase inhibition in Mdm2/MdmX counter-screen | inhibition, % at 8 µM | SaOS-2 full-length luciferase counterscreen, luminescence | 77% of 6,200 active | shares compounds with Mdm2-MdmX inh | AID 504607;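 active means mean inhibition at 8 µM reaching about 37%, which flags the compound as non-specific, limit read from the data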;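 further: p53-null SaOS-2 cells with luciferase driven by a doxycycline-inducible promoter; compound on cells about two nights before reading with doxycycline added after day one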
Hits are given with their value; 0 = inactive; - = not tested or not shown. Only some compounds are listed: those with a hit (about 6.6% of all), similar ones and a draw of the others.

SMILES	GRIN3A LBD mod	CSC inhib	MPTP inh	Gli-Sufu antag	Mdm2-MdmX inh	Beta cell apopt	Mdm2 MdmX conf	others
COc1ccc(OC)c2sc(NC(=O)CCS(=O)(=O)c3ccccc3)nc12	0	109	0	0	98	0	77	FLuc counter=0
COc1ccc(S(=O)(=O)NNc2nc(C)cc(C)n2)cc1[N+](=O)[O-]	0	0	0	0	0	0	-
COc1ccc([C@@H]2[C@@H]3C(=O)N(C(C)(C)C)C(=O)[C@@H]3[C@]3(Cc4ccc(Cl)cc4)C(=O)N(c4ccc(Br)cc4)C(=O)N23)cc1	0	0	0	0	74	0	91	FLuc counter=0
c1ccc(-c2sc3ccccc3c2-c2ccc(OCCN3CCCC3)cc2)cc1	0	107	0	0	100	0	46	FLuc counter=58
Cc1ccc(NC(=S)NC(=O)Cc2ccccc2)c(O)c1	0	0	0	0	0	0	-
COCCN(C(=O)CCl)C(C(=O)NC1CCCCC1)c1ccccc1C (stereo not given)	0	-	0	0	97.2	-	72.2	FLuc counter=37.9
O=C(NC(CSCc1ccccc1)C(=O)N/N=C/c1ccc(O)cc1O)c1ccc([N+](=O)[O-])cc1 (stereo not given)	16	105	0	76	65	78	74	FLuc counter=0
Cc1occc1C(=O)N/N=C/c1c(O)ccc2ccccc12	32	0	0	0	84	76	83	FLuc counter=0
